PNC inhibitor = blocks assembly of the perinucleolar compartment; AID 2417; hit rate 3.1% among 140,000; PC3M PTB-GFP, PNC prevalence imaging, 16 h; active compounds read low; activity change (PNC), negative = inhibition, % at 10 µM;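 active means readout at or below -70, meaning at least 70% loss of cells showing the perinucleolar compartment, a nuclear body marking cancer cells; inconclusive means readout between -30 and a set limit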;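 further: plate controls were DMSO wells for no effect and camptothecin positive control wells for full effect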
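Read-out is percentage of cells bearing a perinucleolar compartment, from automated 20x imaging of fixed, Hoechst-stained PC3M PTB-GFP cells. Cells were seeded 4 h, then exposed 16 h to compound (23 nl of library stock) in duplicate plates.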
Tau fibril FP = inhibitors of human tau fibril formation; AID 1468; Potency, µM (series often up to 57.7 µM), for inactives: top-dose activity, negative = inhibition, most hits filed as inhibitors; K18 P301L tau heparin fibrillization, Alexa594 FP, 6 h; hit rate 0.39% among 280,000; further: potency means the concentration at half of the fitted maximal effect; nearly all actives have a fitted effect of over 55% in size
Target sequence (P10636 561-689 P618L limits assumed): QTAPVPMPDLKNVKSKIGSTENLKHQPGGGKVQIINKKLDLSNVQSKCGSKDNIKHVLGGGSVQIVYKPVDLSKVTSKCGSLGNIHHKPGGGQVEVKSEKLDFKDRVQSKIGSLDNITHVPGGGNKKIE
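Steps: dispense K18 P301L tau (15 uM plus 0.24 uM Alexa 594 tracer, final) in pH 7 sodium acetate; add compound; add heparin (20 uM final); incubate 6 hr, 37 C; add ThT (30 uM final); after 1 hr ambient, read FP.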
NPSR antag = blocks cAMP signaling of the human neuropeptide S receptor | CHO-NPSR cells, cAMP TR-FRET, antagonist mode | Potency, µM (top dose mostly 38.3 µM), for inactives: at the highest dose activity change, negative = inhibition, actives largely listed as inhibitors | hit rate 1% among 220,000; further: potency means the concentration at half of the fitted maximal effect; nearly all actives have a fitted effect of over 50% in size
Target sequence (Q6W5P4 whole entry, looked up): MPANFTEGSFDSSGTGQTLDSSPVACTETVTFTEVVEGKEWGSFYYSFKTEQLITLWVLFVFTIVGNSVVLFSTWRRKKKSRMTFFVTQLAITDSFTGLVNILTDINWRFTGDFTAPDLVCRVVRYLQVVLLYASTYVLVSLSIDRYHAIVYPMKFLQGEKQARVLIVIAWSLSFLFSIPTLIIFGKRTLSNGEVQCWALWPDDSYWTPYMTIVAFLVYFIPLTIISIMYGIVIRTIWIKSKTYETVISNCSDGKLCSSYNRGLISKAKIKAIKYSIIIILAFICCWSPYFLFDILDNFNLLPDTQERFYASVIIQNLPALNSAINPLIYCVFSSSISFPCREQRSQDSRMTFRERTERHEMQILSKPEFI
Tau fibril ThT = blocks human tau fibril formation measured by thioflavin T; Potency, µM (titrated, usually from 57.4 µM), for the others: at the highest dose activity, negative = inhibition, hits mostly inhibitors; AID 1460; P10636; hit rate 2.1% among 270,000; recombinant tau K18 P301L, heparin-induced fibrillization, ThT fluorescence; further: potency means the concentration at half of the fitted maximal effect; nearly all actives have a fitted effect of over 55% in size
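ThT emission at 510 nm, taken 1 hr after adding 30 uM dye, quantifies aggregates formed when 20 uM heparin acts on human tau K18 P301L for 6 hr at 37 C.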
Tau fluor counter = counter-screen for tau fibril formation inhibitors. Potency, µM (highest dose often 57.7 µM), for the others: at the highest dose activity change, negative = decrease. hit rate 0.93% among 280,000. tau K18 P301L (four-repeat tau fragment) Alexa594 fluorescence, heparin fibrillization. AID 1463; further: potency means the concentration at half of the fitted maximal effect; nearly all actives have a fitted effect of over 55% in size
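Human K18 P301L tau (15 uM unlabeled plus 0.24 uM Alexa 594-labeled, final) in 100 mM sodium acetate pH 7 was mixed with compound and 20 uM heparin and incubated 6 hr at 37 C.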
JMJD2E inh = JMJD2E (human) inhibition; B2RXH2; JMJD2E catalytic domain, FDH-coupled NADH fluorescence (FDH is formaldehyde dehydrogenase); Potency, µM (doses to about 57.1 µM), for inactives: top-dose activity change, negative = inhibition, actives largely listed as inhibitors; hit rate 1.6% among 230,000; AID 2147; active means well fitted inhibition curve with a large enough effect, not every such curve was filed as active; inconclusive means small, poorly fitted or top-dose-only effect, or another doubt; inactive means no such curve, though single readings can be large or run the other way;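 further: potency means the concentration at half of the fitted maximal effect; 0% = wells with enzyme and -100% = buffer wells without enzyme; nearly all actives have a fitted effect of over 50% in size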
Starred values were filed as active, the others as inactive; ? = inconclusive; . = no result given; ! = a repeat was not active; [ ] = another dose, or the depositor's remark. The list is not random: actives were taken first. Their share in the collection is about 5.1%. Unless noted, the call rests on the fitted dose curve; in most records, active means well fitted curve in the direction sought with a large enough effect; inconclusive means small, poorly fitted or top-dose-only effect, or another doubt; inactive means no such curve, though single readings can be large; an effect the other way counts as inactive or inconclusive. Unless noted, on the % scale 0 is the no-effect control and ±100 the full control effect.

SMILES	PNC inhibitor	Tau fibril FP	NPSR antag	Tau fibril ThT	Tau fluor counter	JMJD2E inh
COc1cc(Nc2nc(SCc3ccccc3Cl)nc3ccccc23)cc(OC)c1	.	11.2µM*	.	?	?	.
COc1ccc(-c2onc(C)c2-c2ccccc2)c(O)c1	-28.8	-4.7%	-4.5%[46.1 µM]	-5.9%	-25.8%	0.8%
CCc1ccc(NC(=O)C2CCN(S(=O)(=O)c3c(C)noc3/C=C\c3ccc(OC)cc3)CC2)cc1	.	?	.	5.3%	-8.0%	.
COc1cccc(Nc2nc(-c3ccc(O)cc3)cs2)c1	-19.1	8.4%	-15.2%[46.1 µM]	11.2µM*	14.1µM*[quencher]	-4.8%
CCN(CC)S(=O)(=O)c1ccc(N=Nc2c(C)[nH]n(C(N)=S)c2=O)cc1	37.3	1.0%	-8.7%[46.1 µM]	?	-16.9%	-2.6%
COc1ccc2c(c1)C(=NO)c1cc(OC)ccc1-2	?	-0.3%	-2.4%[46.1 µM]	0.708µM*	?	6.7%
Fc1c(F)c(F)c(N/N=C/c2c[nH]c3ccccc23)c(F)c1F	?	?	-16.2%[46.1 µM]	12.6µM*	7.08µM*[quencher]	-2.1%
COC/C=C/C1=CC2=CC(=O)C(C)(OC(=O)c3cnc4ccccc4n3)C(=O)C2=CN1c1ccccc1 (stereo unspecified)	.	?	1.3%	12.6µM*!	?	0.1%[11.4 µM]
COc1ccc(/C=N/Nc2nc(-c3cccc(S(=O)(=O)N4CCCC4)c3)cs2)cc1OC	?	9.6%	-5.8%	?	?	?
O=[N+]([O-])c1ccc(N/N=C/c2c[nH]c3ccccc23)c(S(=O)(=O)Nc2ccc(Cl)cc2)c1	-12.0	-10.5%	15.8µM*	3.16µM*	3.16µM*[quencher]	10.8%
COC(=O)c1c(NC(=O)CSc2nc(-c3ccco3)cc(C(F)(F)F)n2)sc2c1CCCC2	-23.7	-3.7%	-0.2%[46.1 µM]	6.9%	6.6%	-1.5%
CCOC(=O)c1c(N)sc(=S)c2c1CCC2	?	?	-15.8%[7.67 µM]	25.1µM*	?	?
O=C(CSc1nnc(-c2cccnc2)n1-c1ccccc1)Nc1ccccc1	-100.0*	10.3%	2.7%[46.1 µM]	0.5%	0.2%	8.4%
O=C(Nc1ccc2c(c1)OCCO2)C1CCN(C(=O)c2ccccc2)CC1	-104.8*	7.1%	-3.8%[46.1 µM]	-8.3%	-9.0%	5.0%
COc1cccc(/C=C/C(=O)Nc2ccc3[nH]c(=O)[nH]c3c2)c1	.	-0.9%	-3.6%	1.9%	-8.3%	0.0%
COc1ccc(OC)c(CNS(=O)(=O)c2ccc(-c3cc(C(F)(F)F)on3)s2)c1	.	-16.0%	.	-9.9%	?	.
COc1cc2ncnc(Nc3ccc(F)c(Cl)c3)c2cc1OCCCN1CCOCC1	.	39.8µM*	.	?	?	.
COc1ccc(NC(=O)CSc2nnnn2C2CCCC2)cc1	.	-4.2%	-6.5%	-10.2%	-20.8%	3.4%
Cc1cc2ccccn2c1C(=O)c1ccncc1	48.2	2.5%	-5.7%[46.1 µM]	-17.5%	5.2%	8.7%
CNc1ccc(Br)cc(C(=O)/C=C/c2ccc(OC)cc2OC)c1=O	?	?	-27.8%	11.2µM*	?	?
O=C(Nc1ccc(Br)c(C(F)(F)F)c1)c1ccccc1	39.6	?	-19.3%	-18.0%	?	-3.9%
COc1cc(/C=C(\C#N)C(=O)NCCc2ccccc2)cc(OC)c1O	.	1.9%	-21.5%	?	-29.1%	-12.7%
OC(CNc1nc2ccccc2s1)c1ccccc1 (stereo unspecified)	-81.6*	9.5%	-3.4%[46.1 µM]	-10.6%	-10.0%	2.1%
COc1ccc(C(=O)Nc2cc(OC)ccc2OC)cc1	11.1	-3.1%	-17.3%[46.1 µM]	-16.4%	-16.9%	-2.6%
CCc1ccc2oc(-c3ccc(NC(=O)c4cccc(Cl)c4Cl)cc3)nc2c1	.	?	.	-16.3%	-27.3%	.
SMILES	PNC inhibitor	Tau fibril FP	NPSR antag	Tau fibril ThT	Tau fluor counter	JMJD2E inh
Cc1ccc(NC(=O)CCN2C(=O)c3ccccc3Sc3ncccc32)c(Cl)c1	.	5.4%	.	1.6%	-8.3%	.
COc1ccc(OCC(=O)Nc2ccc(C(=O)OCc3cc(=O)n4nc(C)sc4n3)cc2)cc1	.	4.3%	.	-0.4%	3.8%	.
O=C(COC(=O)c1cc(-c2ccc(Cl)s2)nc2ccccc12)NCc1ccco1	5.5	?	?	?	?	?
CCN(CC)c1ccc(NS(=O)(=O)c2cc3[nH]c(=O)c(=O)[nH]c3cc2C)c(C)c1	.	5.3%	.	?	-23.2%	.
COc1ccccc1/C=C/CN1CCN(c2ccccc2)CC1	-111.1*	4.6%	-5.4%[46.1 µM]	-23.5%	-16.4%	?
C=CCSc1nnc(-c2ccccc2N=Cc2c(C)[nH]n(-c3ccccc3)c2=O)c(=O)[nH]1	?	-8.6%	-10.1%[46.1 µM]	?	-17.7%	7.9%
CCS(=O)(=O)N1CC(=O)N(c2cccc(C)c2C)C(C)(C(=O)NC2CCCCCC2)C1 (stereo unspecified)	.	2.8%	.	4.1%	4.3%	.
O=C(NCc1cccs1)c1ccc2c(=O)n3nc(Nc4ccccc4)sc3nc2c1	.	?	.	14.4%	-15.4%	.
CC(=O)OCC(=O)c1ccc2ccn(C(C)=O)c2c1	-100.0*	1.0%	-1.6%[46.1 µM]	-4.4%	-3.4%	?
O=C1C(NS(=O)(=O)c2cccs2)=C(N2CCN(c3ccccc3)CC2)C(=O)c2ccccc21	?	?	-24.3%[46.1 µM]	6.31µM*	?	-24.7%
CCOc1ccc2ncc3c(-c4ccc(C)cc4)nn(-c4cccc(F)c4)c3c2c1	.	4.9%	.	-0.5%	11.2%	.
CCCCOc1ccc(C(=O)NNC(=S)NC(=O)CC)cc1	?	-9.8%	-5.2%	?	-16.8%	-4.5%
Cc1ccc(CS(=O)(=O)c2ncc(Cl)c(C(=O)Nc3nc4ccc(F)cc4s3)n2)cc1	.	-10.7%	.	14.1µM*	-23.9%	.
CCc1nc2ccccc2n1CC(C)C(=O)O (stereo unspecified)	-100.0*	7.8%	4.5%[46.1 µM]	-1.5%	1.1%	-5.6%
Cc1[nH]c(=S)c(C#N)c2c1CCCC2	.	-15.6%	12.5%	-14.5%	-16.2%	14.4%
COc1ccc(OC)c(-c2c3cc(O)c(=O)cc-3oc3cc(O)c(O)cc23)c1	-5.7	15.8µM*	-25.9%	3.16µM*	?	11.2µM*
CCOC(=O)C1=C(C)N[C@@]2(O)c3ccccc3C(=O)[C@@]12O	38.0	?	1.8%[46.1 µM]	3.55µM*	-10.6%	-8.2%
CCOc1ccc(-c2nnc(SCC(=O)NCc3ccc(C)cc3)nc2-c2ccc(OCC)cc2)cc1	.	1.7%	.	?	-0.1%	.

Source: PubChem BioAssay (National Center for Advancing Translational Sciences (NCATS))
